Bioassay records deposited in PubChem BioAssay by National Center for Advancing Translational Sciences (NCATS).
Compounds with a hit are over-represented: about 2.7% of the library has one in this group of screens.
KDM5B inh: blocks human KDM5B histone demethylase activity. Q9UGL1. KDM5B demethylase, FDH-coupled NADH fluorescence (FDH is formaldehyde dehydrogenase). Potency, µM (highest dose often 57.7 µM), actives largely listed as inhibitors. 2.6% of 220,000 active. AID 1347165; active = well fitted inhibition curve with a large enough effect; inconclusive = small, poorly fitted or top-dose-only effect; inactive = no such curve, though single readings can be large or run the other way; also: potency is read from the fitted curve at half-maximal effect; 0% is about no effect; nearly all actives have a fitted effect of over 70% in size
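Here, H3K4me3 peptide (12.5 µM in substrate mix) is demethylated by KDM5BΔAP, 200 nM final, after 10 min compound exposure. Formaldehyde product is coupled through FDH (0.25 U/mL in mix) to NADH fluorescence; 30-min ΔRFU feeds dose-response curves.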
IP6K1 inh: IP6K1 kinase inhibition | 0.81% of 140,000 active | activity change, % (series mostly up to about 58 µM) | IP6K1 kinase, ADP-Glo luminescence, 2 h; stronger effect = lower value; in the data active = activity change below about -25%; also: % is scaled to controls: 0 for no effect and ±100 for the full control effect
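ADP-Glo luminescence measures ADP made by human IP6K1 during a 2 h RT reaction with ATP/IP6 (mix at 1.3 mM/130 uM); top library doses 57.5 and 19.1 uM final.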
* marks the source's active call; other numbers are inactive results; i = inactive; u = inconclusive; x = no result given.

SMILES	KDM5B inh	IP6K1 inh
Cc1ccc(CN2CCCCCCNC(=O)[C@@H]3C[C@@H](C(=O)N4CCN(c5ccccn5)CC4)C[C@@H]32)o1	20µM*	-5.3
CC(C)n1ncc2cc(NC(=O)c3ccc(S(=O)(=O)N(C)C)cc3)cnc21	i	x
COC(=O)c1nc2n(n1)C(c1cccc(Br)c1)C(C(=O)Nc1ccccc1OC)=C(C)N2 (stereo not given)	i	x
O=C(NCc1cccs1)c1cc(-c2ccccc2)c2nncn2n1	x	2.4
N#Cc1cccnc1-c1ccc(C(=O)N2CCC(NC(=O)c3ccccc3F)CC2)cc1	x	-3.6
Nc1nc(C2CC(NC(=O)c3csc4c3CCCC4)C2)cc(=O)[nH]1 (stereo not given)	i	33.3
CCCn1nc(C(=O)N2CCN(c3ccccn3)CC2)c2ccccc2c1=O	i	x
COCCNC(=O)c1cc(-c2cnn(Cc3ccccc3)c2)cc2ncn(C)c12	35.5µM*	10.0
COc1ccc2[nH]c(=O)c(CCC(=O)N3CCN(c4ccccn4)CC3)cc2c1	u	8.2
C=CCOc1c(OC)ccc2c1CN(C(C)C)C(=O)CCN2C[C@@H](O)COCc1ccccc1	x	0.5
Cc1ccc(Cn2cc(-c3ccncc3)cc2C(=O)NCC2CC2)cc1	35.5µM*	-0.3
COc1cccc(-c2cc(C(=O)NCc3cccs3)c3cnn(C)c3n2)c1	x	6.7
Cc1cc2nc3ccc(=[N+](C)C)cc-3sc2cc1N	x	-21.4
Fc1cc(Br)ccc1OCc1cc(-c2cccs2)on1	i	x
NC(=O)C1CCC(NC(=O)C2(c3cccc(Cl)c3)CCC2)CC1 (stereo not given)	i	x
COc1ccc(Cl)cc1NC(=O)CSc1nc2c(c(=O)n1CCc1ccccc1)SCC2	i	x
Cc1cccc(N2CCN(C(=O)CNC(=O)NCc3ccc(F)cc3)CC2)c1C	i	x
Cc1ccc(S(=O)(=O)N2CCn3cccc3C2c2ccccc2)cc1 (stereo not given)	i	x
COc1cc([C@H]2OC[C@]3(OC(C)=O)[C@@H](c4ccc(O[C@@H]5O[C@H](CO)[C@@H](O)[C@H](O)[C@H]5O)c(OC)c4)OC[C@H]23)ccc1O	x	22.6
O=c1c2nc(Nc3ccc(C(F)(F)F)cc3)ccc2ncn1Cc1ccccn1	u	-2.3
C=C(C)Cn1c(SC)nc2c1c(=O)n(C)c(=O)n2C	i	x
O=C(CSc1nc2ccc(NC(=O)C3CCCCC3)cc2s1)Nc1ccc(Cl)cc1	i	x
COc1ccc(-c2ccnc(N[C@H]3CO[C@H]4[C@@H]3OC[C@@H]4NS(=O)(=O)c3ccc(NC(C)=O)cc3)n2)cc1	u	-17.7
Cc1noc(C)c1-c1cc2cc(C(C)C)oc2c(-c2ccc(CO)cc2)n1	28.2µM*	-8.4
O=C(Nc1cccc(F)c1)c1cc(-c2ccc[nH]2)n[nH]1	i	26.0
SMILES	KDM5B inh	IP6K1 inh
Cc1ccc(C(=O)OCCCN(C)C)cc1	i	x
COc1ccc(OC)c(NC(=O)CN(C)S(=O)(=O)c2ccc(C(=O)N3CCOCC3)s2)c1	i	9.7
Cc1cccc(CN2CCCn3nc(C)c(-c4ccccc4-c4ccccc4)c32)n1	u	2.6
CCc1ccc(C(=O)N2CCN(c3nc4ccccc4o3)CC2)cc1	i	x
CC1CCN(C(=O)CCNC(=O)c2ccccc2Cl)CC1	i	x
O=C(Nc1ccc2c(c1)OCO2)C1CN(S(=O)(=O)c2cccnc2)CC12CCCCC2 (stereo not given)	u	4.0
CN1C(=O)COc2ccc(C(=O)N3CC(C)(C)[C@@](C)(O)C3)cc21	31.6µM*	0.0
Cc1cccc(N2CCN(C(=O)c3noc(-c4ccc[nH]c4=O)n3)CC2)c1C	28.2µM*	0.0
O=C(NC1CCN(C(=O)c2ccc(-c3cccs3)cc2)CC1)c1ccccc1Cl	x	-3.9
O=C(NCc1nnc2cc(-c3nc(C4CC4)no3)ccn12)C1CC1	i	38.7
c1ccc(CCN2CCNc3cc(NCc4cccnc4)ncc3C2)cc1	35.5µM*	-20.3
FC(F)(F)c1ccc(CN2CCNc3cc(Nc4ccccc4)ncc3C2)cc1	u	-17.8
O=C(CSc1nnc2c3c4c(sc3ncn12)CCCC4)Nc1ccc(F)cc1F	i	x
COc1ccc(NC(=O)c2ccc(-c3ncc4cnc(C5=CCOCC5)cn34)cc2)cn1	28.2µM*	-17.5
Cc1noc(-c2ccn3c(CNC(=O)c4nccc5ccccc45)nnc3c2)n1	31.6µM*	6.8
Cc1cc(C)c(C)c(S(=O)(=O)NC2CCN(c3ccc(=O)n(CC4CC4)n3)CC2)c1C	35.5µM*	-4.5
O=C(c1cc(C2CC2)nc2onc(C3CCNCC3)c12)N1CCC(F)CC1	i	-2.7
Cc1cccc(C)c1-c1nc(C(=O)NCc2cccnc2)n2ccccc12	25.1µM*	37.3
CCOC(=O)C(NC(=O)c1cc(F)c(F)cc1Cl)C(=O)OCC	i	x
Cc1ccc2c(C(=O)NCc3cc(F)cc(F)c3)cc(NC(=O)C(C)C)cc2n1	22.4µM*	18.1
COc1cccc(-c2nc3cnccn3c2NCCC(=O)N2CCN(C(C)C)CC2)c1	28.2µM*	5.9
c1ccc(-c2noc(-c3cncnc3NCCc3cccs3)n2)cc1	28.2µM*	-7.2
O=C(O)CCC(=O)N[C@H]1CO[C@H]2[C@@H]1OC[C@@H]2Nc1nccc(-c2ccco2)n1	31.6µM*	9.5
CCOC(=O)CNC(=O)c1ccc2c(c1)N(S(C)(=O)=O)CC2	u	-7.8
O=C(NC[C@H]1Cn2c(-c3cccc(Cl)c3)cnc2CO1)Nc1ccccc1	i	9.1
SMILES	KDM5B inh	IP6K1 inh
COc1cccc(-c2ccc(CN3CCCC(NC(=O)c4ccccc4F)C3)cc2)c1 (stereo not given)	x	-3.5
CCc1ccc(CNC(=O)c2cc3n(n2)CC(c2ccc4c(c2)OCO4)OC3)cc1 (stereo not given)	25.1µM*	-2.0
Cc1cc(C)cc(C(=O)NCc2nnc3cc(-c4nc(C5CC5)no4)ccn23)c1	i	14.2
COc1ccc(-c2cn3cc(C(=O)NCc4ccc(F)c(F)c4)nc3s2)cc1	x	11.1
Cc1ccc(/C=C(/C#N)c2nc(-c3ccncc3)cs2)cc1	i	x
CCc1nccc(CN2CCC(c3nn(C)c(=O)n3CC)CC2)n1	15.8µM*	-2.0
COC(=O)N/N=C/c1cc(N=Nc2ccccc2)ccc1O	i	x
COc1ccc(CN2CCNc3cnc(Nc4ccccc4)cc3C2)cn1	35.5µM*	-18.5
CCN1CC(C(=O)NCc2ccc(-c3ccc(F)cc3)o2)CCC1=O (stereo not given)	u	4.3
O=C(Nc1cccc(F)c1)Nc1cccc(-c2ccc(N3CCCCC3)nn2)c1	u	-11.2
COc1cccc(-c2cc(C(=O)NCCCc3ccccc3)c3cnn(C)c3n2)c1	x	-6.0
Cn1nc(C(=O)OCCOc2cccc(Br)c2)c2ccccc2c1=O	i	x
COc1ccccc1-c1cccc(CN2CCC(NC(=O)Nc3ccccc3)CC2)c1	x	0.4
CN(C)CCCOc1ccc(-c2cnc(N)cn2)cn1	31.6µM*	-10.5
O=C(Nc1ccc(C2(C(=O)N3CCN(c4ccccn4)CC3)CCC2)cc1)C1CC1	17.8µM*	-3.3
Cn1nc(C(=O)OCC(=O)Nc2ccc(OCc3ccccc3)cc2)c2ccccc2c1=O	i	x
Cc1ccc(NC(=O)Cn2nc3ccc(SC(C)C)nn3c2=O)c(Cl)c1	i	x
O=C(NCCN1CCOCC1)c1ccc(-c2ccc(N3CCCCC3)nc2)cc1	28.2µM*	-4.1
